PubChem BioAssay (NCI)
Compounds without any hit were thinned out: in the full panel of roughly 83,000, 20% have a hit.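 Step 1: grow cells in 96-well plates. Step 2: add test compound at a single concentration. Step 3: incubate 48 h. Step 4: record percent growth.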 Activity calls are given as the source filed them. The calls were made as follows: active = growth percent below 10; inactive = the rest.

Assays:
Assay in all cases: NCI-60 one-dose screen, 48 h (100 = growth as untreated, 0 = no growth, -100 = all killed)
Conditions in all cases: 10 µM
[1] = tested on: RPMI-8226 leukemia
[2] = tested on: OVCAR-8 ovarian
[3] = tested on: OVCAR-5 ovarian
[4] = tested on: OVCAR-4 ovarian
[5] = tested on: SK-OV-3 ovarian
[6] = tested on: OVCAR-3 ovarian
[7] = tested on: HS 578T breast
[8] = tested on: NCI/ADR-RES ovarian
[9] = tested on: T-47D breast
[10] = tested on: BT-549 breast
[11] = tested on: MDA-MB-435 melanoma
[12] = tested on: MCF7 breast
[13] = tested on: HCT-116 colon
[14] = tested on: HCC-2998 colon
[15] = tested on: KM12 colon
[16] = tested on: MDA-MB-468 breast
[17] = tested on: SW-620 colon
[18] = tested on: IGROV1 ovarian

Measured: growth

Cc1cccc(-c2nc(Nc3ccccc3C(=O)O)c3ccccc3n2)c1
active: [10] -0.675% | [16] -15.1%
inactive: [1] 28.6% | [2] 60.3% | [3] 77% | [4] 41.9% | [5] 76.7% | [6] 34.1% | [7] 16.6% | [8] 24.8% | [9] 26.8% | [11] 44.6% | [12] 24% | [13] 22.7% | [14] 27.1% | [15] 30%

CCOc1ccc2ncc(C#Cc3cncc(C(=O)Nc4ccc(CN5CCN(C)CC5)c(C(F)(F)F)c4)c3)n2n1
active: [1] -13.3% | [2] -60.9% | [3] -87% | [4] -60.6% | [6] -79.1% | [7] -28.2% | [8] -70.1% | [10] -60.9% | [11] -74.2% | [17] -62.1% | [12] -63.7% | [13] -48% | [14] -89.3% | [15] -91.1% | [16] -76.1%
inactive: [5] 45.7% | [9] 71.9%

COc1ccc2[nH]c(O)c(N=NC(=O)COc3ccc(NC(=O)Nc4ccc(Cl)c(Cl)c4)cc3)c2c1
inactive: [1] 11.1% | [8] 84.4%
active: [2] -69.2% | [3] -21.8% | [4] -92.7% | [5] -12.4% | [6] -44.5% | [7] -3.4% | [9] -72.1% | [10] -20.6% | [11] -88.8% | [17] 3.28% | [12] -26% | [13] -42% | [14] -67.4% | [15] -31% | [16] -57.8%

O=c1[nH]c2ccc(Cl)cc2cc1CSc1ccc(Nc2nccc(-c3ccc(Cl)cc3)n2)cc1
inactive: [1] 73% | [3] 81.3% | [5] 122% | [7] 56.8% | [8] 50.2% | [9] 78.9% | [10] 81.7% | [11] 47% | [13] 32.9% | [14] 67% | [15] 31.4%
active: [2] -0.363% | [4] -59.9% | [6] -63.1% | [17] 3.61% | [12] 5.48% | [16] -20.1%

CC(=O)NNc1ccc2nnc(-c3ccc(Br)cc3)n2n1
inactive: [1] 91.7% | [2] 105% | [3] 102% | [4] 99.4% | [5] 81.2% | [6] 104% | [7] 102% | [8] 101% | [9] 84.2% | [10] 90.2% | [11] 94.6% | [17] 102% | [13] 101% | [14] 109% | [15] 105% | [16] 97.4%

O=C1Nc2ccc(F)cc2/C1=C/c1cccc(OCc2ccccc2)c1
inactive: [2] 24.6% | [3] 66% | [4] 36.4% | [18] 36.6% | [7] 32.3% | [9] 13.8% | [10] 23% | [13] 10.1% | [14] 45.8% | [15] 19%
active: [1] -28.1% | [6] 7.98% | [8] -13.9% | [11] 5.74% | [17] 8.79% | [12] 3.46% | [16] -22.3%

COc1ccc(-c2ccc(/C=N/NC(=O)c3[nH]c4ccc(Br)cc4c3-c3ccccc3)o2)cc1
inactive: [1] 18.9% | [2] 37.1% | [3] 68.5% | [4] 44.2% | [5] 49.2% | [6] 21.1% | [7] 28.5% | [9] 37.4% | [10] 75.6% | [17] 32.4% | [12] 10.3% | [13] 18.3% | [14] 63% | [15] 39.8%
active: [8] -22.8% | [11] -45.1% | [16] -2.91%

CN1CCN(c2ccc(C(=O)/C=C/c3ccc(C#N)cc3)cc2)CC1
active: [1] 5.21% | [12] 6.57%
inactive: [2] 92% | [3] 127% | [4] 85% | [5] 86.6% | [18] 68.1% | [6] 79.9% | [7] 93.8% | [9] 87.4% | [10] 91.1% | [11] 28.1% | [17] 35.5% | [13] 18% | [14] 47% | [15] 46.8% | [16] 26.5%

CS(=O)(=O)Nc1ccc(-c2ccc3c(c2)ncn3-c2ccc(NC(=O)Nc3ccc(Br)cc3)cc2)cc1
active: [1] -24% | [5] 1.06% | [6] 5.29% | [7] 0.433% | [9] -8.48% | [10] -36.5% | [11] -18% | [17] 1.27% | [12] -35.1% | [13] 2.46% | [15] 2.79% | [16] -10.7%
inactive: [2] 17.1% | [3] 20.1% | [4] 18.1% | [18] 26.7% | [14] 18%

CC(=O)Nc1ccc(-n2cnc3cc(-c4ccc(O)cc4)ccc32)cc1F
inactive: [1] 14.3% | [2] 15.9% | [3] 42.7% | [4] 61% | [5] 13% | [7] 18.7% | [9] 29.9% | [10] 60.3% | [17] 28.2% | [12] 26.3% | [13] 13.9% | [14] 33.3%
active: [6] 6.74% | [8] 4.16% | [11] -25.7% | [15] 4.96% | [16] -12.3%

CCOC(=O)N/C(=C1/OCCN1C)[P+](c1ccccc1)(c1ccccc1)c1ccccc1
inactive: [1] 34.2% | [2] 89.3% | [3] 85.1% | [4] 65.4% | [5] 95.1% | [18] 62.5% | [6] 84.7% | [7] 62.4% | [9] 65.9% | [10] 75.4% | [11] 51.5% | [17] 89.1% | [12] 41.7% | [13] 75.1% | [14] 60.4% | [15] 51.3%
active: [16] -11.4%

Cc1noc2c(Cc3ccccc3)nn(CC(=O)N/N=C/c3ccc(Br)cc3)c(=O)c12
inactive: [1] 78.6% | [3] 62.5% | [5] 43.8% | [7] 30.7% | [8] 58% | [10] 87.2% | [11] 70.2% | [17] 54.6% | [12] 45.4% | [13] 24.7% | [14] 85.3% | [15] 73.8% | [16] 78.1%
active: [2] 9.24% | [4] -61.9% | [6] -33.6% | [9] 8.11%

Cc1cccc2cc(-c3cc(-c4ccccc4)nc(=S)[nH]3)c(Cl)nc12
active: [11] -6.63%
inactive: [1] 81% | [2] 85.4% | [4] 99.5% | [5] 116% | [18] 93.1% | [6] 107% | [7] 59.4% | [8] 56.6% | [9] 72.9% | [10] 53.1% | [17] 92% | [12] 68.3% | [13] 83.3% | [14] 93.1% | [15] 91.4% | [16] 90.6%

O=c1c2ccccc2nc(COc2ccccc2)n1/N=C/c1ccc(F)cc1
inactive: [1] 71.7% | [2] 94.4% | [4] 76.9% | [5] 114% | [18] 105% | [6] 114% | [7] 90.5% | [9] 57.4% | [10] 94.7% | [11] 86.2% | [17] 93.2% | [12] 80.4% | [13] 75.3% | [14] 104% | [15] 93.5%

CC1=C(C(=O)OC(C)C)C(c2ccc(O)cc2)NC(=S)N1 (stereo not given)
inactive: [1] 95.7% | [2] 130% | [3] 116% | [4] 115% | [18] 110% | [6] 105% | [7] 103% | [8] 97.5% | [9] 102% | [10] 82.7% | [11] 110% | [17] 120% | [12] 97.7% | [13] 98.1% | [14] 107% | [15] 106% | [16] 99%

CN1C(=O)/C(=C/c2ccc3ncsc3c2)NC1=NC12CC3CC(CC(O)(C3)C1)C2
active: [1] -7.67% | [3] 7.24% | [18] 8.51% | [6] 0.338% | [7] -10.5% | [10] -39.9% | [17] 5.62% | [16] -5.71%
inactive: [2] 16% | [4] 32% | [8] 10.8% | [9] 11.7% | [11] 27.4% | [13] 17.3% | [14] 10.1% | [15] 10.4%

O=c1[nH]n(C(=S)N/N=C/c2ccc(F)cc2)c(=O)c2ccccc12
active: [1] -22.5% | [13] -66%
inactive: [2] 36.4% | [4] 82% | [5] 102% | [18] 90.5% | [6] 32.5% | [7] 91.6% | [8] 31.1% | [9] 58.7% | [10] 70.1% | [11] 84.5% | [17] 30.4% | [12] 15.9% | [14] 92.9% | [15] 36.2% | [16] 57.7%

NC(=Nc1ccc(OCCCCCCCCn2ccnn2)cc1)c1ccccc1
inactive: [3] 24.9% | [4] 57.1% | [6] 25.3% | [7] 40.7% | [9] 40% | [10] 56.6% | [17] 32.4% | [12] 13.8% | [14] 23.8% | [15] 18.2% | [16] 24%
